The values that follow come from PubChem BioAssay.

Test [1] is described as follows: compound effects on lung adenocarcinoma cell viability – A549, calcein-AM fluorescence, 48 h, basal, profiling panel (AID 1162). Further: test concentration not given here. As to conditions: higher = more signal.
The nature of test [2]: compound effects on differentiated 3T3-L1 adipocyte viability – cell-based, 3T3-L1 adipocytes, calcein-AM fluorescence, 48 h, basal, profiling panel (AID 1163). Further: test concentration not given here. As to conditions: 3T3-L1 adipocytes viability, higher = more signal.
Test [3] is described as follows: compound effects on hepatocellular carcinoma cell viability – HepG2, calcein-AM fluorescence, 48 h, basal, profiling panel (AID 1164). Further: test concentration not given here. Particulars: higher = more signal.
A short description of test [4]: compound effects on multiple myeloma cell viability – MM1S, calcein-AM fluorescence, 48 h, basal, profiling panel (AID 1165). Further: test concentration not given here. As to conditions: higher = more signal.
Test [5] is described as follows: calcein-AM signal in unstimulated myeloma cells – cell-based, calcein-AM fluorescence, 48 h, PK04 Diversity Set, profiling panel (AID 1166).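 Further: cells grown under basal conditions without added stimulus; test concentration not given here.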 As to conditions: RPMI8226 myeloma viability, higher = more signal.
The nature of test [6]: JC-1 mitochondrial signal, unstimulated HepG2 cells – cell-based, JC-1 fluorescence, 24 h, 100 nL compound, profiling panel (AID 1167). Further: test concentration not given here. Particulars: HepG2 mitochondrial potential, higher = more signal.
Test [7] is described as follows: JC-1 mitochondrial signal, unstimulated adipocytes – cell-based, JC-1 fluorescence, 3T3-L1 adipocytes, 24 h, 100 nL compound, profiling panel (AID 1168). Further: test concentration not given here. Particulars: JC-1 mitochondrial fluorescence, higher = more signal, called active from +8 up or from −8 down.
Test [8] can be described thus: JC-1 mitochondrial signal, unstimulated myeloma cells – cell-based, JC-1 fluorescence, RPMI8226, 24 h, 100 nL compound, profiling panel (AID 1169). Further: test concentration not given here. Particulars: JC-1 mitochondrial potential fluorescence, higher = more signal.
The nature of test [9]: JC-1 mitochondrial signal, unstimulated MM1S myeloma – cell-based, JC-1 fluorescence, 24 h, 100 nL compound, profiling panel (AID 1170). Further: test concentration not given here. As to conditions: MM1S mitochondrial potential, higher = more signal.
Test [10] can be described thus: resazurin metabolic signal in A549 cells – cell-based, resazurin fluorescence, 24 h, PK04 Diversity Set, profiling panel (AID 1171). Further: test concentration not given here. Particulars: A549 viability, higher = more signal, called active from +8 up or from −8 down. On the technique in general: The colour change of resazurin is a common sign of viable cells or microbes.
The nature of test [11]: resazurin metabolic signal in HepG2 cells – cell-based, resazurin fluorescence, 24 h, PK04 Diversity Set, profiling panel (AID 1172). Further: test concentration not given here. Particulars: HepG2 viability, higher = more signal.
Test [12] in a line: budding yeast growth changes without added modifier – OD600, strain BY4716, 24 h, basal condition, primary screen (AID 1173). As to conditions: S. cerevisiae BY4716 growth, OD600, 24 h; higher = more signal, called active from +8 up or from −8 down.
The nature of test [13]: viability profiling in MM1S myeloma cells – cell-based, resazurin fluorescence, basal, 24 h, PK04 Diversity Set, profiling panel (AID 1174). Further: test concentration not given here. As to conditions: higher = more signal, called active from +8 up or from −8 down.
The target in test [14] is Dihydroorotate dehydrogenase (quinone), mitochondrial (Plasmodium falciparum (isolate 3D7)) (UniProt Q08210). The test can be described thus: inhibition of P. falciparum DHODH – biochemical, C-terminal His tag, absorbance 600 nm, primary screen (AID 1175).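 Further: recombinant parasite enzyme with a five histidine tag at its C terminus; test concentration not given here.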 Particulars: PfDHODH enzyme, DCIP absorbance 600 nm; higher = more signal, called active from +8 up or from −8 down.
Dihydroorotate dehydrogenase (quinone), mitochondrial (Plasmodium falciparum (isolate 3D7)), sequence (Q08210 whole entry, looked up): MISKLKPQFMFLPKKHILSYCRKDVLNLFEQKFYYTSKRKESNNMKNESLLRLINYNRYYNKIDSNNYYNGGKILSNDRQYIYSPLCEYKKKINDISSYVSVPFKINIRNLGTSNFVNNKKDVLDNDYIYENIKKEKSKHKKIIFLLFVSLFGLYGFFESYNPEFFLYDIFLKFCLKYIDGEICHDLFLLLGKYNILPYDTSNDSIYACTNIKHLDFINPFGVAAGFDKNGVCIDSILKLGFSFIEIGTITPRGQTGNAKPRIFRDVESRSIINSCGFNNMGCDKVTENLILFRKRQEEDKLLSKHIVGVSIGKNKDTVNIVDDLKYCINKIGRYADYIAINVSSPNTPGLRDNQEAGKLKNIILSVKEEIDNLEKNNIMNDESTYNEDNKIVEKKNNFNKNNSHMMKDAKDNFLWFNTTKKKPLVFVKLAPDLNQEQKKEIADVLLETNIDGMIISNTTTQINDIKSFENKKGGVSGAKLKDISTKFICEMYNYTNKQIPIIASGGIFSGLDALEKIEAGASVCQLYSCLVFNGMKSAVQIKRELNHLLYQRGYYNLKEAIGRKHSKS
A short description of test [15]: inhibition of PAO1 biofilm formation – strain PAO1, LB-PBS medium, absorbance 600 nm, primary screen (AID 1176). Further: test concentration not given here. As to conditions: P. aeruginosa PAO1 growth/biofilm, A600, 12 h; higher = more signal.
Test [16] is described as follows: growth modulation of vineyard yeast isolate – strain RM11-1a, OD600, basal, 24 h, primary screen (AID 1177).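 Further: cultures grown under basal conditions with no added stressor; test concentration not given here.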 As to conditions: S. cerevisiae RM11-1a growth, OD600, 24 h; higher = more signal, called active from +8 up or from −8 down.
Test [17] in a line: growth of efflux-deficient E. coli DRC39 – strain DRC39, OD650, 24 h, E. coli filamentation inducers, primary screen (AID 1178).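 Further: growth measured as culture turbidity by optical density at 650 nm; test concentration not given here.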 As to conditions: E. coli DRC39 acrAB, higher = more signal, called active from +8 up or from −8 down.
A short description of test [18]: growth of efflux-deficient E. coli DRC39 – strain DRC39, OD650, 48 h, E. coli filamentation inducers, primary screen (AID 1179).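 Further: screen aims at cell division blockers that make cells filament.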 As to conditions: E. coli DRC39 delta-acrAB growth, higher = more signal, called active from +8 up or from −8 down.
The nature of test [19]: viability profiling in RPMI8226 myeloma cells – cell-based, resazurin fluorescence, basal, 24 h, PK04 Diversity Set, profiling panel (AID 1180).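 Further: RPMI8826 multiple myeloma cell line at 5000 cells per well; test concentration not given here.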 Particulars: higher = more signal.
Test [20] addresses E3 ubiquitin-protein ligase XIAP (Homo sapiens) (UniProt P98170). The test can be described thus: small molecules binding XIAP protein – biophysical, small-molecule microarray, fluorescence 635 nm, primary screen (AID 1181).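 Further: score merges 667 nm emission and signal to noise over triplicate slides.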 As to conditions: higher = more signal.

Several values for one entry are separate records, joined by “and”; a condition that tells them apart may be missing. Identical values can stand only once. Activity calls are given as the source filed them. Unless noted, how the calls were made is not given here.

E3 ubiquitin-protein ligase XIAP (Homo sapiens), sequence (P98170 whole entry, looked up): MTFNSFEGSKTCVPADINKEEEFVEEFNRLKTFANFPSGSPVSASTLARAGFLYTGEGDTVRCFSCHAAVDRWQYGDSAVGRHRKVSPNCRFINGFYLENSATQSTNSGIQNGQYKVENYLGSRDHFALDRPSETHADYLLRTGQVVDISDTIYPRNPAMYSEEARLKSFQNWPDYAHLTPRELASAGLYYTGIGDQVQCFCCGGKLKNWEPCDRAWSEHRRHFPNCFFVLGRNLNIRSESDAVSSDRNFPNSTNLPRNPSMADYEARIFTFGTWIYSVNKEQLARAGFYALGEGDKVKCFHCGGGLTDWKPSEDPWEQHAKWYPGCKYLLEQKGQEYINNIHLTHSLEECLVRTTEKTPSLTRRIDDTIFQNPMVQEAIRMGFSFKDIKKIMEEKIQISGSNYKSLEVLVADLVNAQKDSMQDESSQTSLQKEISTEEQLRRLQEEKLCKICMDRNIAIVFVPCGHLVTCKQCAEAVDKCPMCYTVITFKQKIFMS

As to `C=CCN(C(=O)C(c1cccs1)N(C(=O)/C=C\C(=O)O)C(C)(C)CO)c1ccc(OC)cc1` (stereo not given), the z-score is 3.04 and 1.76 in [1]; 1.09 and 0.718 in test [2]; 0.717 and 1.1 in test [3]; 1.61 and 1.55 in [4]; -0.223 and 1.05 in test [5]; 1.16 and 0.287 in [6]. Further, the z-score in [7] was 2.24 (inactive) and 0.954 (inactive); in test [8], -0.567 and 0.754; in test [9], 0.212 and 0.326; in test [10] it was 0.579 (inactive) and -0.0357 (inactive); in [11], 0.916 and 0.892; in test [12], -2.66 (inactive) and -1.93 (inactive). Further, the z-score in test [13] was 1.41 (inactive) and 0.788 (inactive); in test [15] it was 0.659 (inactive); in [16], -4.37 (inactive) and -2.5 (inactive); in test [17], 1.81 (inactive) and 1.92 (inactive); in [18], 2.23 (inactive) and 2.15 (inactive); in test [19], 0.402 and 0.207. Also, the composite z-score in test [14] is -1.46 (inactive) and -1.61 (inactive); in test [20], -0.102 and 0.214.

Regarding `C=CCN(CCCCC)C(=O)C(c1cccs1)N(C(=O)/C=C\C(=O)O)c1c(Cl)cccc1CO` (stereo not given), the z-score in test [1] is 0.307 and -0.656; in test [2], 0.131 and -0.101; in test [3], -1.11 and -0.202; in test [4], 1.34 and 2.08; in test [5] it was 0.114 and -0.235; in test [6], -0.0476 and -0.222. The z-score in test [7] was -0.706 (inactive) and 0.13 (inactive); in test [8], 0.1 and 0.992; in test [9], 0.0829 and -0.125; in test [10], -0.559 (inactive) and 0.0449 (inactive); in [11], -0.939 and -0.559; in test [12], -0.69 (inactive) and -0.768 (inactive). Moreover, the z-score in test [13] was -0.18 (inactive) and -0.317 (inactive); in test [15], -0.0837 (inactive) and -0.677 (inactive); in test [16], -0.0138 (inactive) and -0.374 (inactive); in test [17], 0.246 (inactive) and 0.0068 (inactive); in test [18] it was 0.425 (inactive) and 0.212 (inactive); in test [19] it was -0.394 and -0.42. Besides, the composite z-score in [14] is 0.401 (inactive) and 0.461 (inactive); in [20], -0.158 and -0.378.

For the molecule `CCOC(=O)NN=C1C[C@@H](O)[C@@H](O)[C@@H]2[C@@H]3C(=O)N(Cc4ccccc4)C(=O)[C@@H]3CC[C@@H]12`, the z-score in test [1] is -0.226; in test [2], -0.0135; in test [3] it was -1.29; in test [4], 0.599; in test [5], -0.461; in [6], 0.548. The z-score in test [7] is 0.152 (inactive); in test [8], 0.387; in test [9], -0.979; in test [10], 0.0002 (inactive); in test [11] it was 0.213; in [12] it was 0.331 (inactive). The z-score is -1.17 (inactive) in [13]; 0.529 (inactive) in test [15]; 0.371 (inactive) in test [16]; 0.199 (inactive) in test [17]; -0.951 (inactive) in test [18]; 0.561 in test [19]. Also, the composite z-score was 0.0897 (inactive) in test [14] and 1.34 in test [20].

Consider `C=CCN(C(=O)C1N(CCCCCCO)C(=O)C2C(C(=O)O)C3C=CC21O3)C(C)(C)C` (stereo not given), for which the z-score in [1] was 0.698 and -0.443; in test [2], -0.356 and -0.171; in test [3], 0.159 and 0.187; in [4] it was 0.576 and 0.13; in test [5], -0.566 and -0.866; in test [6] it was -0.872 and -0.997. Further, the z-score in test [7] is -0.373 (inactive) and 0.302 (inactive); in test [8], 0.186 and 0.699; in test [9] it was 1.29 and 0.193; in test [10], -0.0791 (inactive) and -0.385 (inactive); in test [11], -1.01 and -0.273; in [12], 0.158 (inactive) and 0.0807 (inactive). The z-score was -0.184 (inactive) and -0.49 (inactive) in [13]; -0.401 (inactive) and -0.484 (inactive) in test [15]; -0.37 (inactive) and -1.03 (inactive) in test [16]; -0.739 (inactive) and -0.371 (inactive) in [17]; -0.467 (inactive) and -0.281 (inactive) in test [18]; -0.106 and -0.445 in test [19]. Further, the composite z-score in test [14] is -0.708 (inactive) and -0.59 (inactive); in [20], -0.227 and -0.231.

Regarding `C[C@@H](c1ccccc1)N1C(=O)[C@H]2[C@H]3[C@H](O)[C@H](O)CC(=O)[C@@H]3CC[C@H]2C1=O`, the z-score is 0.0128 in test [1]; 0.762 in test [2]; 1.15 in test [3]; 0.288 in [4]; -1.17 in test [5]; 0.921 in test [6]. Besides, the z-score was 2.42 (inactive) in test [7]; -0.438 in test [8]; 1.65 in test [9]; -0.1 (inactive) in test [10]; -0.7 in [11]; -1.05 (inactive) in test [12]. For the same molecule, the z-score in [13] was 0.295 (inactive); in [15] it was 0.377 (inactive); in [16] it was -2.9 (inactive); in test [17], -0.579 (inactive); in test [18] it was -0.954 (inactive); in [19], -0.62. Besides, the results for the composite z-score in test [14] and in [20] were -1.59 (inactive) and -0.163, respectively.

For the molecule `C=CCN(CCCCC)C(=O)C1N(CCCCCCO)C(=O)C2C(C(=O)O)C3C=CC21O3` (stereo not given), the z-score in test [1] is -0.681 and -0.373; in [2], -0.573 and -0.412; in [3], 0.122 and 0.657; in test [4], 1.6 and 0.379; in test [5] it was 0.0447 and -0.164; in test [6], -0.649 and -0.526. Moreover, the z-score in test [7] was -0.2 (inactive) and 0.409 (inactive); in test [8], 0.15 and 0.0486; in [9], 0.702 and -0.254; in test [10], -0.66 (inactive) and -0.379 (inactive); in [11] it was -0.382 and -0.569; in test [12] it was -0.0594 (inactive) and -0.411 (inactive). In addition, the z-score is -0.847 (inactive) and -0.718 (inactive) in [13]; 0.0809 (inactive) and -0.966 (inactive) in test [15]; -0.42 (inactive) and -0.52 (inactive) in test [16]; 0.554 (inactive) and -0.272 (inactive) in test [17]; 0.44 (inactive) and -0.188 (inactive) in test [18]; -0.772 and -0.735 in [19]. The composite z-score in [14] was 0.0615 (inactive) and -0.082 (inactive); in test [20], -0.152 and 0.0785.
